Data reported in PubChem BioAssay (NCATS).
Results filed as inconclusive are left out. Where a call stands in place of a potency, no number is given. A number with no mark means an inactive call. Calls of active or inactive are those of the source. Calls come from the whole dose curve; as a rule, active = well fitted inhibition curve with a large enough effect; inconclusive = small, poorly fitted or top-dose-only effect; inactive = no such curve, though single readings can be large or run the other way.

Tests used:
[1] = system: Zika virus NS2B-NS3 protease (unlinked complex); test: Primary screen GU Rhodamine qHTS for Zika virus inhibitors: Unlinked NS2B-NS3 protease assay (AID 1347159); note: nearly all actives have a fitted effect of over 60% in size
Summary of the method: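 Percent inhibition derives from the 15-min fluorescence change (ex 480, em 540 nm), normalized to no-enzyme and no-inhibitor wells. Reactions contained 25 nM NS2B-NS3 complex and 1.5 microM substrate in 10 mM Tris-HCl pH 8.0.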

[2] = system: Zika virus NS2B-NS3 protease (linked construct); test: Primary screen NINDS Rhodamine qHTS for Zika virus inhibitors (AID 1347160); note: nearly all actives have a fitted effect of over 55% in size
Summary of the method: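 In 10 mM Tris-HCl pH 8.0 containing 0.01% Tween 20, linked NS2B-NS3 protease (25 nM final) is exposed to test compounds for 15 min. Cleavage of 1.5 microM Rhodamine110 substrate is tracked by fluorescence over 15 min.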

Compound	activity change, negative = inhibition [1]	outcome [2]	Potency [1]	Potency [2]
CC1OC(OC2C(C)OC(OC3C(OC(=O)C45CCC(C)(C)CC4C4=CCC6C7(C)CCC(OC8OC(C(=O)O)C(O)C(O)C8OC8OC(CO)C(O)C(OC9OC(C)C(O)C(O)C9O)C8O)C(C)(CO)C7CCC6(C)C4(C)CC5)OC(CO)C(O)C3O)C(O)C2O)C(O)C(O)C1O (stereo not drawn)	1.27% [at 19.1 µM]	inactive [at 10.7 µM]		
Cc1[nH]c2ccccc2c1CCNC(=O)c1ccccc1F			inactive	inactive
C=C(C)C1CCC2(C(=O)O)CCC3(C(=O)O)C(CCC4C5(C)CCC(O)C(C)(C(=O)O)C5CCC43C)C12 (stereo not drawn)			inactive	inactive
COc1cc(N2CCOCC2)ccc1Nc1ncc(Cl)c(Nc2ccccc2NS(C)(=O)=O)n1			inactive	inactive
CC(C)(C)CCN1C[C@@H]2C(CNC(=O)c3cc(Cl)cc(Cl)c3)[C@@H]2C1 (stereo partly drawn)			inactive	inactive
C=C1C[C@]23C[C@H]1CC[C@H]2[C@@]12CC[C@H](O)[C@@](C)(C(=O)O1)[C@H]2[C@@H]3C(=O)O			inactive	inactive
COC(=O)Cc1cc2c(c([N+](=O)[O-])c1)N(C(=O)CC[C@H](N)C(=O)O)CC2			inactive	inactive
CCn1c(=O)c(-c2ccn[nH]2)cc2c(C)nc(N)nc21			inactive	inactive
CC(C)(C)NS(=O)(=O)c1cncc(-c2cc(F)c3nc(N)nn3c2)c1			inactive	inactive
CC1(C)C2CC(OC3OC(COC4OCC(O)(CO)C4O)C(O)C(O)C3O)C1(C)CC2O (stereo not drawn)			inactive	inactive
COc1cc2c(cc1O)CC[C@H]1[C@@H]2CC[C@]2(C)[C@H](O)CC[C@@H]12			inactive	inactive
CC(C)(C)OC(=O)N1CCC(OCc2nc(-c3ccncc3)no2)CC1			inactive	inactive
Cn1c(=O)n(-c2ccc(C(C)(C)C#N)cc2)c2c3cc(C#Cc4cccnc4)ccc3ncc21			inactive	inactive
COC1/C=C/C(C)(O)C(SCC(N)C(=O)O)CC(=O)OC(C)C(C)CC/C=C/1C (stereo not drawn)			inactive	inactive
NCCCNc1ccc(Nc2nccc(Nc3cc(C4CC4)[nH]n3)n2)cc1			inactive	inactive
Cn1c2ccc(F)cc2c2c(C(=O)N3CCCC3)cn(-c3ccccc3)c(=O)c21			inactive	inactive
C/C(=C\CCC(C)CCO)C(=O)OC1(C)CCC2C(C(=O)O)=COC(OC3OC(CO)C(O)C(O)C3O)C21 (stereo not drawn)			inactive	inactive
CC(=O)O[C@@H]1C[C@@H](OC(C)=O)C(C)(C)/C=C/[C@H](C)[C@H](OC(C)=O)[C@@]2(O)C[C@H](C)[C@H](OC(=O)c3ccccc3)[C@@H]2/C=C/1C			inactive	inactive
N#Cc1cc(F)cc(-c2nc(-c3ccccn3)no2)c1			inactive	inactive
CC(/C=C/C1=CC2=CC(=O)C(C)(O)C(O)C2=CO1)=C\C(C)CCO (stereo not drawn)			inactive	inactive
O=C(/C=C/c1ccccc1)OC[C@]12O[C@H]1[C@@H](O)[C@@H]1C=CO[C@@H](O[C@@H]3O[C@H](CO)[C@@H](O)[C@H](O)[C@H]3O)[C@@H]12			inactive	inactive
CN1CCC(Nc2nc(Nc3ccc(Oc4ccccc4)cc3)c3c(=O)[nH]cc(Br)c3n2)CC1			inactive	inactive
CN1CCN(c2ccc(C(=O)Nc3n[nH]c4ccc(Cc5cc(F)cc(F)c5)cc34)c(NC3CCOCC3)c2)CC1			inactive	inactive
CC1=CC(=O)C2C(C)(C)CCC[C@]2(C)[C@H]1CO (stereo partly drawn)			inactive	inactive
O=C(CSc1nc2c(c(=O)n1-c1ccccc1)SCC2)Nc1ccc(-c2ccccc2)cn1			inactive	inactive
CNC(=O)c1cc(Oc2ccc3nc(N[C@@H]4CCCC[C@H]4O)sc3c2)ccn1			inactive	inactive
COC(=O)C1=CO[C@@H](O[C@@H]2O[C@H](CO)[C@@H](O)[C@H](O)[C@H]2O)[C@@H]2[C@@](C)(O)[C@@H](OC(=O)/C=C/c3ccc(O)cc3)C[C@]12O			inactive	inactive
CC(=O)O[C@@H]1[C@@H](O)[C@H](C)O[C@@H](O[C@H]2[C@@H]3C=CO[C@@H](O[C@@H]4O[C@H](CO)[C@@H](O)[C@H](O)[C@H]4O)[C@@H]3[C@@]3(CO)O[C@@H]23)[C@@H]1OC(=O)/C=C/c1ccccc1			inactive	inactive
COCC1OC(OC(C)(C)C2CCC3(C)C=C(C4CCC5C4(C)CC(O)C4OC(C(C)(C)OC6OC(CO)C(O)C(O)C6NC(C)=O)CCC45C)CCC3O2)C(NC(C)=O)C(O)C1O (stereo not drawn)			inactive	inactive
